Results: PubChem BioAssay (NCI)
The panel holds about 83,000 compounds, 20% with a hit somewhere; the sample as a whole holds those more often.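 Single-dose data. Exposure time 48 hours. Values below 10 considered active.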 Unmarked numbers belong to inactive results. Active and inactive are the calls of the source.

What follows are compounds tested on UACC-62 melanoma (assay: NCI-60 one-dose screen, 48 h (100 = growth as untreated, 0 = no growth, -100 = all killed)). Settings: 10 µM.

Row | SMILES | growth
1 | COc1cc(-c2nn3c(/C=C4/C(=O)Nc5ccccc54)c(-c4ccc(C)cc4)nc3s2)cc(OC)c1OC | 58.5%
2 | CCCCC/C=C/C(=O)CCc1ccc(O)c(OC)c1 | 83.1%
3 | Cc1c(Cl)cccc1NC(=O)c1sc2nc3c(cc2c1N)C(=O)CCC3 | 34.5%
4 | CSc1cc(SC)ncn1 | 93.7%
5 | O=C(Nc1ccc(CN2CCc3nc4cc(O)c(O)cc4cc32)cc1)c1ccc(Cl)c(Cl)c1 | 97%
6 | COc1ccc(-c2cc(/C=C/C(=O)c3cc(OC)c(OC)c(OC)c3)[nH]n2)cc1OC | 50.8%
7 | O=C1NC(=O)N(Cc2ccccc2)CC1Br (stereo not drawn) | 72.8%
8 | O=C(Nc1ccncc1)C(=O)c1cn(S(=O)(=O)c2cccc(Cl)c2)c2ccccc12 | 61.2%
9 | CCOC(=O)C(=Cc1ccc(Br)cc1)C(=O)OCC | -72.6% (active)
10 | COc1cc(-c2cc(/C=C3\C(=O)Nc4ccc(Cl)cc43)[nH]n2)cc(OC)c1OC | -59.6% (active)
11 | CC(C)(C)NC/C(=C\c1ccccc1)C(=O)c1ccccc1 | -79.3% (active)
12 | Cc1cc(N(CCCNc2ccnc3cc(Cl)ccc23)Cc2cccs2)nc(Cl)n1 | 47.5%
13 | Nc1nc(N)c2c(ccc3nccc32)[nH]1 | 47.2%
14 | CCCC(F)C(=O)O (stereo not drawn) | 100%
15 | Cn1c(N)c(N=Nc2ccc(S(=O)(=O)Nc3nccs3)cc2)c(=O)n(C)c1=O | 106%
16 | COc1cc(-c2cc(/C=C/C(=O)c3ccc(Cl)c(Cl)c3)[nH]n2)cc(OC)c1OC | 81.6%
17 | Nc1ccccc1NC(=O)CCCCC(=O)Nc1ccc2c(c1)/C(=C/c1ccc[nH]1)C(=O)N2 | 58%
18 | COc1cc(-c2cc(/C=C/C(=O)c3ccc(N)cc3)[nH]n2)cc(OC)c1OC | 20.6%
19 | O=C(O)CC(Cl)C(Cl)CC(=O)O (stereo not drawn) | 100%
20 | Nc1nc(N)c(NC(=O)CNc2ccc(C(=O)O)cc2)c(N)n1 | 101%

Row | SMILES | growth
21 | COc1ccc(/C=C2/CN(CCC#N)C/C(=C\c3ccc(OC)cc3)C2=O)cc1 | -27.5% (active)
22 | CCCCCC(=O)c1ccc(OCCCN2CCN(C(=O)OCC)CC2)cc1 | 87%
23 | O=C(Nc1ccc(Cl)c(Cl)c1)Nc1c(Oc2ccc(Cl)c(Cl)c2)ccc(Cl)c1S(=O)(=O)O | 31.6%
24 | COc1cc(/C=C2\CCCC3=C2N=C2SC=NN2C3c2cc(OC)c(OC)c(OC)c2)cc(OC)c1OC (stereo not drawn) | -51.7% (active)
25 | CCC(=O)N1C/C(=C/c2ccc(OC)cc2)C(=O)/C(=C/c2ccc(OC)cc2)C1 | 27.3%
26 | O=C(c1ccc(Cl)cc1Cl)N1CCOCC1 | 101%
27 | O=C(CC(C(=O)c1ccccc1)N1CCOCC1)c1ccccc1 (stereo not drawn) | 87.7%
28 | COc1ccc2c(c1)O/C(=C\c1ccc([N+](=O)[O-])o1)C2=O | -37.6% (active)
29 | COc1cc(Cl)cc(-c2nn(-c3cccc(NC(=O)Nc4cc(C(F)(F)F)cc(C(F)(F)F)c4)c3)cc2-c2ccncc2)c1 | -21.2% (active)
30 | CCCCCCCCCCCCCCCCN(C(C)c1ccccc1)S(=O)(=O)c1ccc(OC)c(N)c1 (stereo not drawn) | 103%
31 | C#Cc1ccc(-n2c(/C=C/c3ccc4ccccc4c3)nc3ncccc3c2=O)cc1 | 26.7%
32 | CCN(CC)CCNC(=O)c1ccc(NC(C)=O)cc1 | 94.2%
33 | COc1cc(C(=O)/C=C/c2cc(-c3cc(OC)c(OC)c(OC)c3)n[nH]2)cc(OC)c1OC | 51%
34 | COc1cc(C)ccc1C(=O)c1ccc(C)cc1OC | 42.3%
35 | O=C(Nc1cccc(Br)c1)c1cc(=O)[nH]c2ccccc12 | 80.9%
36 | N=C(N)c1ccc(-c2ccc(-c3cccs3)o2)cc1 | 67.7%
37 | CC(=O)N1C/C(=C/c2ccc(Cl)cc2)C(=O)/C(=C/c2ccc(Cl)cc2)C1 | -74.6% (active)
38 | Cc1ccc(C(=O)Nc2cccc(F)c2)cc1NC(=O)C1(c2ncnc3[nH]ccc23)CC1 | 54.5%
39 | COc1ccc(OC)c(NC(=O)c2sc3nc4c(cc3c2N)C(=O)CCC4)c1 | 75.3%

What follows are compounds tested on LOX IMVI melanoma in the same assay as above. Settings: 10 µM.

Row | SMILES | growth
40 | COc1cc(-c2nn3c(/C=C4/C(=O)Nc5ccccc54)c(-c4ccc(C)cc4)nc3s2)cc(OC)c1OC | 44.1%
41 | CCCCC/C=C/C(=O)CCc1ccc(O)c(OC)c1 | 23.7%
42 | Cc1c(Cl)cccc1NC(=O)c1sc2nc3c(cc2c1N)C(=O)CCC3 | 33.3%
43 | CSc1cc(SC)ncn1 | 105%
44 | O=C(Nc1ccc(CN2CCc3nc4cc(O)c(O)cc4cc32)cc1)c1ccc(Cl)c(Cl)c1 | 104%
45 | COc1ccc(-c2cc(/C=C/C(=O)c3cc(OC)c(OC)c(OC)c3)[nH]n2)cc1OC | -79% (active)
46 | O=C1NC(=O)N(Cc2ccccc2)CC1Br (stereo not drawn) | 25.8%
47 | O=C(Nc1ccncc1)C(=O)c1cn(S(=O)(=O)c2cccc(Cl)c2)c2ccccc12 | 44.6%
48 | CCOC(=O)C(=Cc1ccc(Br)cc1)C(=O)OCC | -85.7% (active)
49 | COc1cc(-c2cc(/C=C3\C(=O)Nc4ccc(Cl)cc43)[nH]n2)cc(OC)c1OC | 5.85% (active)
50 | CC(C)(C)NC/C(=C\c1ccccc1)C(=O)c1ccccc1 | -77% (active)
51 | Cc1cc(N(CCCNc2ccnc3cc(Cl)ccc23)Cc2cccs2)nc(Cl)n1 | 8.99% (active)
52 | Nc1nc(N)c2c(ccc3nccc32)[nH]1 | 23%
53 | CCCC(F)C(=O)O (stereo not drawn) | 100%
54 | Cn1c(N)c(N=Nc2ccc(S(=O)(=O)Nc3nccs3)cc2)c(=O)n(C)c1=O | 89.4%
55 | COc1cc(-c2cc(/C=C/C(=O)c3ccc(Cl)c(Cl)c3)[nH]n2)cc(OC)c1OC | 29.6%
56 | Nc1ccccc1NC(=O)CCCCC(=O)Nc1ccc2c(c1)/C(=C/c1ccc[nH]1)C(=O)N2 | 85.2%
57 | COc1cc(-c2cc(/C=C/C(=O)c3ccc(N)cc3)[nH]n2)cc(OC)c1OC | -52.3% (active)
58 | O=C(O)CC(Cl)C(Cl)CC(=O)O (stereo not drawn) | 94%
59 | Nc1nc(N)c(NC(=O)CNc2ccc(C(=O)O)cc2)c(N)n1 | 98.3%

Row | SMILES | growth
60 | COc1ccc(/C=C2/CN(CCC#N)C/C(=C\c3ccc(OC)cc3)C2=O)cc1 | -53.7% (active)
61 | CCCCCC(=O)c1ccc(OCCCN2CCN(C(=O)OCC)CC2)cc1 | 81.7%
62 | O=C(Nc1ccc(Cl)c(Cl)c1)Nc1c(Oc2ccc(Cl)c(Cl)c2)ccc(Cl)c1S(=O)(=O)O | 33.8%
63 | COc1cc(/C=C2\CCCC3=C2N=C2SC=NN2C3c2cc(OC)c(OC)c(OC)c2)cc(OC)c1OC (stereo not drawn) | -36.9% (active)
64 | CCC(=O)N1C/C(=C/c2ccc(OC)cc2)C(=O)/C(=C/c2ccc(OC)cc2)C1 | -58.7% (active)
65 | O=C(c1ccc(Cl)cc1Cl)N1CCOCC1 | 96.8%
66 | O=C(CC(C(=O)c1ccccc1)N1CCOCC1)c1ccccc1 (stereo not drawn) | 88.4%
67 | COc1ccc2c(c1)O/C(=C\c1ccc([N+](=O)[O-])o1)C2=O | -64.7% (active)
68 | COc1cc(Cl)cc(-c2nn(-c3cccc(NC(=O)Nc4cc(C(F)(F)F)cc(C(F)(F)F)c4)c3)cc2-c2ccncc2)c1 | -24% (active)
69 | CCCCCCCCCCCCCCCCN(C(C)c1ccccc1)S(=O)(=O)c1ccc(OC)c(N)c1 (stereo not drawn) | 91.7%
70 | C#Cc1ccc(-n2c(/C=C/c3ccc4ccccc4c3)nc3ncccc3c2=O)cc1 | -39% (active)
71 | CCN(CC)CCNC(=O)c1ccc(NC(C)=O)cc1 | 95.3%
72 | COc1cc(C(=O)/C=C/c2cc(-c3cc(OC)c(OC)c(OC)c3)n[nH]2)cc(OC)c1OC | -62.7% (active)
73 | COc1cc(C)ccc1C(=O)c1ccc(C)cc1OC | 31.5%
74 | O=C(Nc1cccc(Br)c1)c1cc(=O)[nH]c2ccccc12 | 89.3%
75 | N=C(N)c1ccc(-c2ccc(-c3cccs3)o2)cc1 | 12.2%
76 | CC(=O)N1C/C(=C/c2ccc(Cl)cc2)C(=O)/C(=C/c2ccc(Cl)cc2)C1 | -79.6% (active)
77 | Cc1ccc(C(=O)Nc2cccc(F)c2)cc1NC(=O)C1(c2ncnc3[nH]ccc23)CC1 | 42.1%
78 | COc1ccc(OC)c(NC(=O)c2sc3nc4c(cc3c2N)C(=O)CCC4)c1 | 90.8%
